Test results: PubChem BioAssay AID1159580 (chemical genetic matrix, 2015)
“And” between values parts separate entries of the source, which are not always exact repeats. Identical values can stand only once. In all, about 5,500 compounds went through this assay and about 2,000 (36%) were called active. Inconclusive results (about 18%) are left out. Cut-off read from the data, not from the text of the source: active = normalized growth mostly below about 0.91 (no sharp cut-off); inconclusive = no clear call, values can overlap the other calls; inactive = mostly above about 0.92. Some of the results follow.

Test: chemical genetic growth profiling, strain panel (AID 1159580);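 note: tested at 20 µM; growth read once vehicle control cultures reached saturation at 30 °C; 1 = growth at the plate median or of vehicle wells; lower values mean less growth of the strain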
Settings: S. cerevisiae deletion strains, growth OD

Measured: normalized growth

CC(=O)OCC1=C(C(=O)O)N2C(=O)[C@@H](NC(=O)CCCC(N)C(=O)O)C2SC1 (some centres not stated)
inactive: locus YAL013W, strain DEP1, stronger effect = lower value 1.02 | locus YAL021C, strain ccr4, stronger effect = lower value 1.01 | locus YAL026C, strain drs2, stronger effect = lower value 1.01 | locus YAL030W, strain snc1, stronger effect = lower value 0.998 | locus YBL061C, strain skt5, stronger effect = lower value 0.997 | locus YBR009C, strain hhf1, stronger effect = lower value 1.02 | locus YBR021W, strain FUR4, stronger effect = lower value 0.998 | locus YBR023C, strain chs3, stronger effect = lower value 0.987 | locus YBR171W, strain sec66, stronger effect = lower value 1 | locus YBR229C, strain ROT2, stronger effect = lower value 1 | locus YBR231C, strain swc5, stronger effect = lower value 0.992 | locus YBR279W, strain paf1, stronger effect = lower value 0.989 | locus YCL011C, strain gbp2, stronger effect = lower value 1 | locus YCL016C, strain dcc1, stronger effect = lower value 0.988 | locus YCL029C, strain bik1, stronger effect = lower value 1.02 | locus YCL061C, strain MRC1, stronger effect = lower value 0.997 | locus YCL069W, strain vba3, stronger effect = lower value 0.997 | locus YCR088W, strain abp1, stronger effect = lower value 0.998 | locus YDL005C, strain med2, stronger effect = lower value 0.992 | locus YDL035C, strain GPR1, stronger effect = lower value 1.03 | locus YDL040C, strain nat1, stronger effect = lower value 0.99 | locus YDL074C, strain BRE1, stronger effect = lower value 1 | locus YDL101C, strain DUN1, stronger effect = lower value 1.01 | locus YDL134C, strain PPH21, stronger effect = lower value 1.01 | locus YDL185W, strain tfp1, stronger effect = lower value 1 | locus YDL192W, strain arf1, stronger effect = lower value 1.01 | locus YDR001C, strain nth1, stronger effect = lower value 0.99 | locus YDR069C, strain doa4, stronger effect = lower value 1.01 | locus YDR101C, strain arx1, stronger effect = lower value 1 | locus YDR137W, strain rgp1, stronger effect = lower value 0.985 | locus YDR150W, strain NUM1, stronger effect = lower value 1.02 | locus YDR159W, strain sac3, stronger effect = lower value 1.01 | locus YDR162C, strain NBP2, stronger effect = lower value 1.02 | locus YDR195W, strain ref2 0.963 | locus YDR297W, strain sur2, stronger effect = lower value 0.999 | locus YDR318W, strain mcm21, stronger effect = lower value 1.05 | locus YDR334W, strain swr1, stronger effect = lower value 0.996 | locus YDR335W, strain msn5, stronger effect = lower value 0.992 | locus YDR388W, stronger effect = lower value 0.986 | locus YDR392W, strain spt3, stronger effect = lower value 0.942 | locus YDR502C, strain sam2, stronger effect = lower value 1.04 | locus YEL003W, strain gim4, stronger effect = lower value 0.994 | locus YEL037C, strain rad23, stronger effect = lower value 0.99 | locus YEL061C, strain CIN8 (second series), stronger effect = lower value 0.991 | locus YEL061C, strain CIN8, stronger effect = lower value 1.01 | locus YER015W, strain faa2, stronger effect = lower value 0.993 | locus YER016W, strain bim1, stronger effect = lower value 0.999 | locus YER110C, stronger effect = lower value 0.994 | locus YER111C, strain swi4, stronger effect = lower value 0.995 | locus YER155C, strain BEM2 (second series), stronger effect = lower value 1 | locus YER155C, strain BEM2, stronger effect = lower value 1 | locus YER167W, strain BCK2, stronger effect = lower value 1.03 | locus YFR010W, strain ubp6, stronger effect = lower value 1.01 | locus YGL078C, strain dbp3, stronger effect = lower value 1.01 | locus YGL086W, strain mad1, stronger effect = lower value 1.04 | locus YGL167C, strain pmr1, stronger effect = lower value 0.992 | locus YGL173C, strain kem1, stronger effect = lower value 1.01 | locus YGL227W, strain vid30, stronger effect = lower value 0.994 | locus YGL240W, strain doc1, stronger effect = lower value 0.998 | locus YGL248W, strain PDE1, stronger effect = lower value 1 | locus YGL253W, strain hxk2, stronger effect = lower value 0.982 | locus YGR078C, strain PAC10, stronger effect = lower value 1.01 | locus YGR135W, strain pre9, stronger effect = lower value 1.06 | locus YGR229C, strain SMI1, stronger effect = lower value 1.01 | locus YGR252W, strain gcn5, stronger effect = lower value 1.04 | locus YHR013C, strain ard1, stronger effect = lower value 1.09 | locus YHR027C, strain rpn1, stronger effect = lower value 0.99 | locus YHR030C, strain SLT2, stronger effect = lower value 1.01 and 0.982 | locus YHR079C, strain IRE1 (second series), stronger effect = lower value 0.999 | locus YHR079C, strain IRE1, stronger effect = lower value 0.988 | locus YHR094C, strain hxt1, stronger effect = lower value 0.991 | locus YHR129C, strain ARP1, stronger effect = lower value 1 | locus YHR142W, strain chs7, stronger effect = lower value 0.994 | locus YHR200W, strain rpn10, stronger effect = lower value 1.02 | locus YIL066C, strain RNR3, stronger effect = lower value 1.04 | locus YIL073C, strain SPO22, stronger effect = lower value 1.25 | locus YIL125W, strain kgd1, stronger effect = lower value 1 | locus YIR030C, strain dcg1, stronger effect = lower value 1 | locus YJL092W, strain hpr5, stronger effect = lower value 0.993 | locus YJL095W, strain BCK1 (second series), stronger effect = lower value 0.99 | locus YJL095W, strain BCK1, stronger effect = lower value 1.01 | locus YJL115W, strain asf1, stronger effect = lower value 0.985 | locus YJL129C, strain trk1, stronger effect = lower value 1 | locus YJL134W, strain LCB3, stronger effect = lower value 1 | locus YJL154C, strain vps35, stronger effect = lower value 0.986 | locus YJL164C, strain tpk1, stronger effect = lower value 1.01 | locus YJL166W, strain qcr8, stronger effect = lower value 0.989 | locus YJL168C, strain set2, stronger effect = lower value 0.996 | locus YJL187C, strain SWE1 (second series), stronger effect = lower value 1.03 | locus YJL187C, strain SWE1, stronger effect = lower value 0.994 | locus YJR043C, strain POL32, stronger effect = lower value 1.01 | locus YJR066W, strain TOR1, stronger effect = lower value 0.942
